From PubChem BioAssay (NCATS) come the findings set out here.

Results filed as inconclusive are left out. Activity calls are given as the source filed them. Unless noted, calls follow the shape of the full dose curve.

A short description of assay [1]: Natriuretic polypeptide receptor (hNpr1) antagonism - Pilot counterscreen GloSensor control cell line (AID 1347045). The conditions noted are these: HEK293 cGMP GloSensor cells, SNP-stimulated luminescence, 20 min; series mostly up to 38.3 µM. The gist of the method: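 Cells were first seeded and incubated overnight at 37C, then loaded with 2% GloSensor substrate for 2 h. Compounds were added for 30 min at room temperature, followed by a baseline read, 50 uM SNP and a final read after 20 min.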
In general terms: A counterscreen serves to expose hits that act by an unwanted route or on another target.

In assay [2] the target is Atrial natriuretic peptide receptor 1 (Homo sapiens) (UniProt P16066). Nature of the assay: Natriuretic polypeptide receptor (hNpr1) antagonism - Pilot screen (AID 1347049).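 Also: agonist-evoked cGMP luminescence read 20 min after hNppA addition.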 Also: potency is read from the fitted curve at half-maximal effect. Particulars: hNpr1 cells, antagonist mode cGMP read-out; series mostly up to 57.5 µM. An outline of the steps: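 cGMP-sensor HEK293/hNpr1 cells, 1500/well, plated overnight at 37C. 2% GloSensor reagent, 2 h RT. Compound (23 nL pin transfer) 30 min RT, baseline luminescence pre-read. 0.1 nM hNppA, 20 min RT, post-read.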

Assay [3] has as its target Atrial natriuretic peptide receptor 2 (Homo sapiens) (UniProt P20594). Nature of the assay: Natriuretic polypeptide receptor (hNpr2) antagonism - Pilot subtype selectivity assay (AID 1347050). Also: potency is read from the fitted curve at half-maximal effect. The conditions noted are these: NPR2-expressing cells, cGMP antagonist-mode read-out; series mostly up to 38.3 µM. The gist of the method:
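Luminescence from a genetically encoded cGMP luciferase biosensor in hNpr2-expressing HEK293 cells is read before and 20 min after adding 1 nM hNppC. Test compounds, in interplate 1:5 titrations, are added 30-50 min ahead of the agonist.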

Assay [4] can be described thus: NS1 protein of Zika virus - qHTS assay to identify small molecule inhibitors in human HEK 293 cells (AID 1347053; active = well fitted curve in the direction sought with a large enough effect; an effect the other way counts as inactive or inconclusive; also: nearly all actives have a fitted effect of over 55% in size). The conditions noted are these: HEK293 ZIKV MR766 infection, NS1 TR-FRET, 24 h; series mostly up to 46.1 µM. The gist of the method:
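TR-FRET signal from two anti-ZIKV NS1 antibodies quantified NS1 in HEK 293 cells 24 h after MR766 infection at MOI = 0.5; compounds were added 1 h before virus. Uninfected cells and infected cells defined the NS1 normalization range.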
(In qHTS, concentration-response curves come from the screen itself.)

Assay [5] deals with T1, Tyrosine-protein phosphatase non-receptor type substrate 1 (Homo sapiens) + Leukocyte surface antigen CD47 (Homo sapiens) (UniProt P78324+Q08722). The experiment in a line: CD47-SIRPalpha protein protein interaction - LANCE assay qHTS validation (AID 1347057; active = well fitted curve in the direction sought with a large enough effect in the signal ratio, with a control signal flat, not every such curve was filed as active; the % refers to the signal ratio; also: potency is read from the fitted curve at half-maximal effect). Particulars: Recombinant CD47-His / biotin-SIRPalpha, TR-FRET ratio; series mostly up to 38.3 µM. An outline of the steps: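 Inhibition of soluble CD47/SIRPalpha ectodomain association by titrated compounds, measured as 665/615 nm time-resolved FRET ratio after sequential 30 min room-temperature incubations.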
For orientation: Time-resolved FRET reads energy transfer from a long-lived donor to a nearby acceptor.

The target of assay [6] is T1, Tyrosine-protein phosphatase non-receptor type substrate 1 (Homo sapiens) + Leukocyte surface antigen CD47 (Homo sapiens). Nature of the assay: CD47-SIRPalpha protein protein interaction - HTRF assay qHTS validation (AID 1347058; active = well fitted curve in the direction sought with a large enough effect in the signal ratio, not every such curve was filed as active; the % refers to the signal ratio). The conditions noted are these: TR-FRET HTRF CD47-His / biotin-SIRPalpha binding, ratio 665/615; series mostly up to 38.3 µM. An outline of the steps:
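Soluble extracellular domains (6His-CD47, Avi-tag-biotinylated SIRPalpha) in PBS pH 7.4 with 0.05% IGEPAL CA-630. Compounds were preincubated 30 min at RT with CD47 and anti-His-Eu, then SIRPalpha and SAV-XL665 were added. TR-FRET 665/615 ratio.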

For assay [7] the target is unchanged. Nature of the assay: CD47-SIRPalpha protein protein interaction - Alpha assay qHTS validation (AID 1347059; active = well fitted curve in the direction sought with a large enough effect; an effect the other way counts as inactive or inconclusive;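 also: bead proximity luminescence from CD47 binding SIRPalpha after compound preincubation with SIRPalpha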; also: potency is read from the fitted curve at half-maximal effect). Particulars: AlphaScreen CD47-His/biotin-SIRPalpha binding, LOPAC; series mostly up to 38.3 µM. An outline of the steps:
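SIRPalpha-biotin 25 nM + cpd, 30 min RT, dark; add CD47-His 12.5 nM, 30 min; add Ni-NTA/SAV beads 10 ug/mL, 30 min; AlphaScreen. Buffer PBS pH 7.4 + 0.05% IGEPAL CA-630. Non-biotinylated SIRPalpha as control inhibitor.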

T1 sequence (P78324 whole entry, looked up, the tested form may be a part): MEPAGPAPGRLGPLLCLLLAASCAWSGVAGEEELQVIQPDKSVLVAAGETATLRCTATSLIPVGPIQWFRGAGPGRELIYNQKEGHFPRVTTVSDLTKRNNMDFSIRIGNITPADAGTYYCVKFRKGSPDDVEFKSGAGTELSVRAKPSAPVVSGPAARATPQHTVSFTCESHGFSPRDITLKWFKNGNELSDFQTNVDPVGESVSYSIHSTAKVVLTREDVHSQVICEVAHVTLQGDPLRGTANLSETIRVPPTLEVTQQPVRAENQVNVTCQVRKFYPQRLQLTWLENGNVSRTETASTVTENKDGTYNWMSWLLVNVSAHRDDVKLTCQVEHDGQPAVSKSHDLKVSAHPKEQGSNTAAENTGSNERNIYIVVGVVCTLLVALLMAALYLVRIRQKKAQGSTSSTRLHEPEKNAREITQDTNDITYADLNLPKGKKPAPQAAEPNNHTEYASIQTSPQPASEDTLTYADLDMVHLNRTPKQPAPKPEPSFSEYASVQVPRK
T1 sequence (Q08722 whole entry, looked up, the tested form may be a part): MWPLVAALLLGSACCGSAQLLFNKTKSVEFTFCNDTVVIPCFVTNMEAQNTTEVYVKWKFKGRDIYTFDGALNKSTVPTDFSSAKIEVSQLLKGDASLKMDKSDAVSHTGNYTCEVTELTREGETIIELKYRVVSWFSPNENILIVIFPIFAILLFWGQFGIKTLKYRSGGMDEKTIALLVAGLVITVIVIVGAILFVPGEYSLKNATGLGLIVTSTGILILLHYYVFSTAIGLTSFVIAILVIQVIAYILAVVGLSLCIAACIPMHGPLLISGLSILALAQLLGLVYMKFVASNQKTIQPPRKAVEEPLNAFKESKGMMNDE
Atrial natriuretic peptide receptor 1 (Homo sapiens), sequence (P16066 whole entry, looked up): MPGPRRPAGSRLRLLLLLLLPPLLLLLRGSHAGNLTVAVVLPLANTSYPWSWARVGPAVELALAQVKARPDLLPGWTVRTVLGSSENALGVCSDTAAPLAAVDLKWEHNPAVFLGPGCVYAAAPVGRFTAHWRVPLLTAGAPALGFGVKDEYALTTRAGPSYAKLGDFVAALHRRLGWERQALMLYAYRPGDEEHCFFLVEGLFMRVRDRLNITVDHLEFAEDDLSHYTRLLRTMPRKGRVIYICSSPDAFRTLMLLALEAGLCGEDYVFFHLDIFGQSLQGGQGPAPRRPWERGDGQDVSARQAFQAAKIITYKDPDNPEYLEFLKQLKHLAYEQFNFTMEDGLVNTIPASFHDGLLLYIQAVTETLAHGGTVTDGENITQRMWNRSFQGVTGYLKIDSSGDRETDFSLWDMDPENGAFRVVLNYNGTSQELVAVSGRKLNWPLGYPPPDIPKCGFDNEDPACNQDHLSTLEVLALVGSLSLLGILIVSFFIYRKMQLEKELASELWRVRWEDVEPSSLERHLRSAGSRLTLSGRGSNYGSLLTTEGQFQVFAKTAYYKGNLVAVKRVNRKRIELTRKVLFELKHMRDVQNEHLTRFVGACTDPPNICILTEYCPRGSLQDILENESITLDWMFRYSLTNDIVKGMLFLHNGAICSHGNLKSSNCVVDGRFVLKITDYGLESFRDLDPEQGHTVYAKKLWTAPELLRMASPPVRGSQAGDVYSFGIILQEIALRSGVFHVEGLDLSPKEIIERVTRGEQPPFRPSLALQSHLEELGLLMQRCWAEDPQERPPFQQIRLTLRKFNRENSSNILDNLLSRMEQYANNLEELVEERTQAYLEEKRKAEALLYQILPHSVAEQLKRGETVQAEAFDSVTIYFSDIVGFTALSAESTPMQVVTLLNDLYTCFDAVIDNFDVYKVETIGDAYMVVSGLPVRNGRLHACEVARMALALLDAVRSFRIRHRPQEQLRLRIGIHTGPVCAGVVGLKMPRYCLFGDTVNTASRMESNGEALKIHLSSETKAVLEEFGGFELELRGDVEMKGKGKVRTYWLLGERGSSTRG
Atrial natriuretic peptide receptor 2 (Homo sapiens), sequence (P20594 whole entry, looked up): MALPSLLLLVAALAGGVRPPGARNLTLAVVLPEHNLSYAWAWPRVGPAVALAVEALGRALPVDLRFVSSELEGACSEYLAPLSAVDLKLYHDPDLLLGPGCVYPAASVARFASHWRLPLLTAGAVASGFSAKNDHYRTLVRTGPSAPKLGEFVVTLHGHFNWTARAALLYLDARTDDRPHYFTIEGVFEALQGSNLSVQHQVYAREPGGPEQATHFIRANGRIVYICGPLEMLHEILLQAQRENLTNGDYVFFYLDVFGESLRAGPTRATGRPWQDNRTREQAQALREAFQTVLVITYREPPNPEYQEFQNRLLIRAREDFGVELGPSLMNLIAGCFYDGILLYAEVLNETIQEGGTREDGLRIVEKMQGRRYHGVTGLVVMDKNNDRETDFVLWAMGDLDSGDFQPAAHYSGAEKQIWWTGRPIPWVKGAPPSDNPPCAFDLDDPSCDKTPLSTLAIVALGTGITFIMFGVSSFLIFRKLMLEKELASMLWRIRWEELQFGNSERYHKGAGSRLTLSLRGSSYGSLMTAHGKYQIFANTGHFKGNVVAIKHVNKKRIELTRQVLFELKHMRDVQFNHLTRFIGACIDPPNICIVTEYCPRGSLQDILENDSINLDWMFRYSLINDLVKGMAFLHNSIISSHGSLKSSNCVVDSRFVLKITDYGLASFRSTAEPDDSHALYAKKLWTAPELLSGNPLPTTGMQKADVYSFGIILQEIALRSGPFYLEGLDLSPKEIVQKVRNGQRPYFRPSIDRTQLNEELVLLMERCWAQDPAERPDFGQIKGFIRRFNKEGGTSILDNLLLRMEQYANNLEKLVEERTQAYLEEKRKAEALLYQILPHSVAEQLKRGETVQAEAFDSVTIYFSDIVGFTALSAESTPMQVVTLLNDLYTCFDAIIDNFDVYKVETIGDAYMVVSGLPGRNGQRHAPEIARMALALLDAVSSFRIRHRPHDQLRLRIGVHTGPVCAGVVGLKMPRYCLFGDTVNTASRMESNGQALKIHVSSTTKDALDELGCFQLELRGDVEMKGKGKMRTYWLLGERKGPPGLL

`COc1ccc(OC)c(C(O)C(C)N)c1` (stereo not given): the Potency result in assay [1], in assay [2], in assay [3], in assay [5] and in assay [7] was “inactive” throughout. Also, the result in assay [4] and in assay [6] was inactive.

In the case of `CN1C2CCC1CC(OC(c1ccccc1)c1ccccc1N)C2` (stereo not given), the Potency entry in assay [1], in assay [2], in assay [5] and in assay [7] was “inactive” in each case. In addition, the compound was called inactive in assay [4] and in assay [6].

In the case of `Cc1c2ccncc2c(C)c2c1[nH]c1ccccc12`, the Potency result in assay [1], in assay [5] and in assay [7] was “inactive” each time. Besides, the Potency in assay [2] is 10.7 µM (active); in assay [3] it was 5.21 µM (active). Moreover, in assay [6], the outcome was inactive.

Turning to `NCC(CP(=O)(O)O)c1ccc(Cl)cc1` (stereo not given), the Potency result in assay [1], in assay [2], in assay [3], in assay [5] and in assay [7] was “inactive” throughout. In addition, the outcome in assay [4] was inactive.

With `C[N+](C)(C)CC#CCN1CCCC1=O`, the Potency entry in assay [1], in assay [2], in assay [3] and in assay [7] was “inactive” throughout. The result in assay [4] and in assay [6] was inactive.

Take `CN1CCc2cccc(Cl)c2CC1`: the Potency entry in assay [1], in assay [2], in assay [3], in assay [5] and in assay [7] was “inactive” each time. Further, the compound was classed as inactive in assay [4].

For `NC(=O)CI`, the Potency result in assay [1], in assay [2], in assay [3] and in assay [7] was “inactive” in each case. The compound was called inactive in assay [4] and in assay [6].

As for `O=C(O)c1cc[c]([Hg][Cl])cc1`, the Potency result in assay [1] and in assay [3] was “inactive” in each case.

On to `O=[N+]([O-])c1cc(O)c(O)c([N+](=O)[O-])c1`, for which the Potency result in assay [1], in assay [2], in assay [3], in assay [5] and in assay [7] was “inactive” each time. Besides, the compound was classed as inactive in assay [4].

As for `O=[N+]([O-])c1ccc2nc(N3CCNCC3)ccc2c1`, the Potency entry in assay [1], in assay [2], in assay [3], in assay [5] and in assay [7] was “inactive” in each case. Further, the compound was called inactive in assay [4].

With `CC(=O)OCC1=C(C(=O)O)N2C(=O)[C@@H](NC(=O)CCC[C@@H](N)C(=O)O)[C@H]2SC1`, the Potency entry in assay [1], in assay [2] and in assay [3] was “inactive” each time. For the same compound, in assay [4], the result was inactive. The Potency in assay [5] was 4.65 µM (active); in assay [7], 0.414 µM (active).

As to `NCCCP(=O)(O)O`, the Potency entry in assay [1], in assay [2], in assay [3], in assay [5] and in assay [7] was “inactive” in each case. Also, the outcome in assay [4] and in assay [6] was inactive.
